Assay outcomes (PubChem)
Cardiac RTF inh: cardiac RTF calcium desensitization; IANBD-labeled cardiac RTF, Ca2+ fluorescence; inhibition, % at 7.15 µM; P19429+P45379; actives 0.12% (n = 340,000); AID 493244;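 active = inhibition above the mean inhibition of all tested compounds plus 3 SD, cut at about 17% in these data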;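 note: assay run at fixed EC70 calcium of 1.6 mM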
cardiac RTF act: cardiac RTF calcium sensitization | IANBD-labeled TnC RTF fluorescence at EC20 calcium; 0% EC20 calcium, 100% full calcium | activation, % at 7.2 µM | actives 0.24% (n = 340,000);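 active = activation above the mean over all tested compounds plus 3 SD, cut at about 30% in these data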;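 note: rise in fluorescence read as greater calcium sensitivity of cardiac thin filaments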
Keap1 Nrf2 FP: Keap1-Nrf2 (human) interaction inhibition; Keap1 Kelch-Nrf2 peptide fluorescence polarization, 1536-well; actives 0.15% (n = 340,000); Q14145; inhibition, % at 9.4 µM; AID 504523; in the data active = inhibition above about 12%;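 note: human Keap1 Kelch domain with fluorescein labeled Nrf2 9mer peptide probe; 0% = neutral control wells and 100% = peptide positive control; higher means more block of Keap1 binding to Nrf2 peptide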
E coli Lon inh: E. coli protease La inhibition; P0A9M0; actives 0.42% (n = 360,000); inhibition, % at 7.94 µM; purified E. coli Lon protease, fluorescence polarization; AID 602123; in the data active = inhibition above about 13%, passing the limit was not always enough;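 note: 0% = enzyme with probe and DMSO and 100% = no enzyme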
Target sequence (P0A9M0 whole entry, looked up): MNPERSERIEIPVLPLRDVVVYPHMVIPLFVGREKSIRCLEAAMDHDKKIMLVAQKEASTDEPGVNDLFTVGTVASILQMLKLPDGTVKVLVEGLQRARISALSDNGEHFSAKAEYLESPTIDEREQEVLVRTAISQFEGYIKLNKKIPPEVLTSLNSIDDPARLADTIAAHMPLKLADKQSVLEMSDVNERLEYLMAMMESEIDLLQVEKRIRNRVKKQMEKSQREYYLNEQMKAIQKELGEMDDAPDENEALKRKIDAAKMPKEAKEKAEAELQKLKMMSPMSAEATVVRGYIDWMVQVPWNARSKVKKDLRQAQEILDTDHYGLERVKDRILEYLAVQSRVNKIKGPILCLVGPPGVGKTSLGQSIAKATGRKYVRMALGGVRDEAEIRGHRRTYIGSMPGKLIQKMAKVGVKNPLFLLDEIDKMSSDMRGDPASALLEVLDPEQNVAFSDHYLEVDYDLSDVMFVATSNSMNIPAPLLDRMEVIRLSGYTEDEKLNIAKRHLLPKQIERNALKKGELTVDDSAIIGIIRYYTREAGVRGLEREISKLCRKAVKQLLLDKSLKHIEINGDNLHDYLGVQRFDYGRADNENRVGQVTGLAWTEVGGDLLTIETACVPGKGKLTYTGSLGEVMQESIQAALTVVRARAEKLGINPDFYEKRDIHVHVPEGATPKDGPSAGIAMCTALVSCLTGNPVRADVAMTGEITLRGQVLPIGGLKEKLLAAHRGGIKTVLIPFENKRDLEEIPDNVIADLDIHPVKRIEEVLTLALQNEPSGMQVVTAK
C-LANA FP: blocks KSHV LANA C-terminal domain binding to DNA; MBP-C-LANA/FAM-LBS DNA binding, fluorescence polarization; inhibition, % at 9 µM; actives 0.078% (n = 340,000);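 active = highest replicate inhibition at or above 60% at 9 µM, even if other replicates fall short; inactive = all replicates below 60% inhibition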;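 note: 0% = neutral control wells and 100% = 4 µM acridine orange control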
eLon confirm: E. coli Lon inhibition confirmation; purified E. coli Lon, fluorescence polarization; AID 602230; actives 31% (n = 1,400); inhibition, % at 7.94 µM; shares compounds with E coli Lon inh; in the data active = inhibition above about 16%;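 note: 0% = enzyme with probe and DMSO and 100% = no enzyme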
An asterisk follows results filed as active; nt = no result shown; + = active, no number. Compounds with a hit are over-represented: about 0.82% of the library has one in this group of screens.

SMILES | Cardiac RTF inh | cardiac RTF act | Keap1 Nrf2 FP | E coli Lon inh | C-LANA FP | eLon confirm
CC1(C(=O)NS(=O)(=O)c2cccc(OC(F)F)c2)CCN1C(=O)c1cccc(F)c1 (stereo unspecified) | nt | nt | nt | -2.5 | nt | nt
C/C=C/c1cccc(-c2nc(C(=O)N3CCOCC3)cc3c2[C@H](CCO)N(C(=O)NC(C)C)C3)c1 | nt | nt | nt | -2.5 | nt | nt
CCOC(=O)N1CCN(C(=O)C[C@@H]2C[C@@]3(C(=O)OC)CCCCC=C3N(Cc3cccc4ccccc34)C2=O)CC1 | nt | nt | nt | -2.3 | nt | nt
Cc1sc2ccccc2[n+]1CC(=O)O | -0.1 | -2.1 | -2.8 | -1.0 | 2.1 | nt
Cc1nc(NC(=O)C2CC2)sc1C(=O)Nc1ccccc1 | -7.3 | -5.8 | -0.6 | -1.2 | 0.4 | nt
CCN(CC)C(=O)C1=C(C)N(Cc2ccc(F)cc2)C(=O)C(CC(=O)NCCCN(C)C)C1 (stereo unspecified) | nt | nt | nt | -8.2 | nt | nt
Cc1ccc(C(=O)N2CCCN(c3nc4cc5c(cc4cc3C#N)OCO5)CC2)cc1 | -9.3 | 6.7 | -0.5 | 73.1* | 5.8 | 5.2
O=S1(=O)CC(N2CCN(CCO)CC2)CN1Cc1ccccc1 (stereo unspecified) | nt | nt | nt | 14.2 | nt | nt
O=C(NN=Cc1ccc2c(c1)CCN2)c1cccs1 | nt | nt | nt | 2.6 | nt | nt
O=C1CCCCN1CCc1c[nH]c2ccccc12 | 1.8 | -3.1 | -1.2 | 13.7* | 3.9 | -2.0
CCc1nc2ccc(C(=O)NC3CCN(Cc4ccccc4)CC3)cn2c1N(C)Cc1ccc(N(C)C)cc1 | nt | nt | nt | 7.6 | nt | nt
Cc1nc2cc3c(=O)n(C)cnc3cc2n1Cc1ccccc1 | nt | nt | nt | -0.3 | nt | nt
Clc1cccc(NCc2cn3cccnc3n2)c1 | 1.2 | 1.9 | -4.1 | 17.2* | 2.3 | -3.3
O=C(c1cc(COc2ccc(F)cc2F)on1)N1C[C@H]2CC[C@H]1C2 | 2.3 | -5.4 | 1.4 | 23.6* | 2.3 | -6.5
Cn1cc(Cc2ccc(C(=O)NC34CC5CC(CC(C5)C3)C4)cn2)c2ccccc21 | nt | nt | nt | 1.1 | nt | nt
Cc1ccc(CNC(=O)c2cc(C3CC3)nc3c2cnn3C(C)C)cc1 | -1.5 | -1.5 | 0.0 | -1.5 | 0.3 | nt
COC(=O)c1ccc(OC)c(CSc2nnc(-c3ccc(C)cc3)o2)c1 | 2.4 | -1.0 | 1.1 | 8.8 | -1.4 | nt
CCCNC(=O)C1(C)CCCN(Cc2ccc(-c3ccccc3)o2)C1 (stereo unspecified) | nt | nt | nt | -2.4 | nt | nt
CCOC(=O)C1C(C(=O)OCC)C(C)(C)C1N(C)C (stereo unspecified) | nt | nt | nt | 11.7 | nt | nt
NC(Cc1ccc(C(F)(F)F)cc1)c1csc(Nc2ccc(C(=O)c3ccccc3)cc2)n1 (stereo unspecified) | nt | nt | nt | -2.9 | nt | nt
O=C1NC[C@@H](CCCCN2C[C@H](Cc3ccc(O)cc3)N(CC3CCCCC3)C(=O)C2=O)N(CCc2ccccc2)C1=O | nt | nt | nt | -0.6 | nt | nt
CN(Cc1ccccc1)C(=O)CN1C(=O)c2ccc([N+](=O)[O-])cc2C1=O | -5.7 | -8.7 | 0.2 | 18.5* | -1.0 | -1.3
O=C(N/N=C\c1cc(Br)c(Br)o1)c1cncc(Br)c1 | -4.8 | -1.7 | 4.6 | -2.0 | 0.7 | nt
CC(C(=O)N1CCCc2c1c(=O)oc1ccc(O)cc21)N1CCc2ccccc2C1 (stereo unspecified) | -1.3 | -5.5 | 0.9 | 16.2* | -1.4 | +
Cc1ccc(OCC(=O)N/N=C2\CC(=O)CC(C)(C)C2)c(Br)c1 | -1.5 | 1.8 | -2.7 | 15.2* | 0.4 | -7.5
SMILES | Cardiac RTF inh | cardiac RTF act | Keap1 Nrf2 FP | E coli Lon inh | C-LANA FP | eLon confirm
Brc1ccc(-c2cnnc(N3CCCC3)n2)cc1 | -57.3 | 79.3* | -2.7 | 22.5* | 1.7 | -8.1
O=C(NCCOC(=O)c1ccc(Cl)cc1)c1cccnc1 | -14.2 | 6.8 | -8.4 | 15.7* | -0.1 | -9.4
N#Cc1ccc(C(=O)N2CCCCC2c2cc(C(=O)Nc3ccc4c(c3)OCO4)no2)cc1 (stereo unspecified) | nt | nt | nt | -3.1 | nt | nt
COCCn1nnnc1CN(Cc1ccco1)Cc1cc2cc3c(cc2[nH]c1=O)OCO3 | -11.2 | 8.2 | -6.0 | 22.7* | 0.1 | 6.1
C[C@H](NC(=O)[C@@H]1CSC2c3ccccc3C(=O)N21)C(=O)NCCc1ccc(F)cc1 (stereo partly specified) | -1.2 | 0.8 | -8.9 | 23.0* | 0.2 | -3.2
CC1(C)CC(=O)C2=C(C1)Oc1ncn3nc(-c4cccnc4)nc3c1C2c1ccccc1 (stereo unspecified) | 7.7 | 10.1 | -8.7 | -5.5 | -0.9 | nt
COc1cc(OC)cc(C(=O)OCc2cc3ccccc3[nH]c2=O)c1 | 1.3 | -8.3 | -8.4 | 23.1* | -0.5 | -3.6
Cc1ccc(S(=O)(=O)c2ccc([N+](=O)[O-])cn2)cc1 | -5.3 | -5.4 | 6.0 | 2.8 | -1.7 | nt
CCCCOCCCNC(=O)C[C@@H]1C[C@@]2(C(=O)OC)CCCCC=C2N(Cc2cccc3ccccc23)C1=O | nt | nt | nt | -7.2 | nt | nt
O=C1C(NS(=O)(=O)c2cccs2)=C(N2CCN(c3cccc(C(F)(F)F)c3)CC2)C(=O)c2ccccc21 | -16.3 | 4.2 | -0.7 | 21.9* | -0.1 | -0.5
CCOC(=O)C1=CCN(S(=O)(=O)c2ccc(C)cc2)C1c1cccc(Cl)c1 (stereo unspecified) | nt | nt | nt | 4.5 | nt | nt
CN(C)CCCN1C(=O)c2cccc3c(Br)ccc(c23)C1=O | -18.4 | 14.7 | -1.5 | 31.2* | 2.4 | 67.6*
CCN(CC(=O)Nc1c(F)cccc1F)C(=O)c1cc2ccccc2oc1=O | -16.8 | -8.8 | -7.0 | 22.8* | -0.8 | -2.3
O=c1c2cc([N+](=O)[O-])ccc2nc2n1CCCC2 | -5.4 | 0.0 | -1.2 | 18.9* | 0.3 | -6.3
NC(CCc1ccccc1)c1csc(Nc2nncc3ccccc23)n1 (stereo unspecified) | nt | nt | nt | -1.7 | nt | nt
Cc1cc2cc3c(=O)[nH]c(=O)cc-3n(CC(O)C(O)C(O)CO)c2cc1C (stereo unspecified) | nt | nt | nt | 87.4* | nt | 90.5*
CCC(C)(C)NC(=O)C(c1cccc(OC)c1OC)N(C(=O)CCC(=O)Nc1cc(C)on1)C(C)C (stereo unspecified) | -13.5 | -10.9 | -1.3 | 21.0* | -0.3 | 4.6
Cc1ccc(C2=CC(c3ccc(C)cc3)n3ncnc3N2)cc1 (stereo unspecified) | -10.9 | 1.3 | 1.2 | 9.4 | 0.1 | nt
C=CCOc1cccn2c(N(C=O)Cc3ccc(OC)cc3)c(CC)nc12 | nt | nt | nt | -1.4 | nt | nt
O=C(CN1C(=O)COc2ccc(S(=O)(=O)N3CCOCC3)cc21)Nc1cccc(Cl)c1 | -4.5 | -7.1 | 2.2 | 19.1* | -0.2 | 0.6
COc1ccc(C2C3=C(CC(C)(C)CC3=O)Oc3ncn4nc(-c5ccccc5)nc4c32)cc1 (stereo unspecified) | -2.0 | -1.6 | -7.1 | 25.6* | 1.9 | -5.5
CC(C)(CN1CCc2ccccc2C1)NS(=O)(=O)c1ccc(Cl)cc1 | -18.9 | 17.9 | -0.5 | 17.4* | 1.1 | 13.1
Cc1ccc(/C=C2\Oc3cc(OCC(=O)NN)ccc3C2=O)o1 | -13.0 | 1.3 | -4.3 | -9.2 | 0.7 | nt
COc1ccc(C(C)=O)cc1CSc1nnc(-c2ccncc2)o1 | -6.5 | -4.4 | -1.5 | 92.9* | 0.5 | -22.1
CC(C)C(=O)NNC(=O)c1csc(-c2cccs2)n1 | 0.9 | 1.1 | 3.2 | 25.4* | 1.1 | 5.8
COc1ccc(NC(=O)CN(C)C(=O)CCc2c[nH]c3ccccc23)cc1 | -9.1 | 2.0 | -0.5 | 32.2* | -0.5 | 15.5
